Screening data: PubChem BioAssay, National Center for Advancing Translational Sciences (NCATS)
AID923: qHTS Assay for Allosteric/Competitive Inhibitors of Caspase-1: Spectroscopic Profiling in AFC Spectral Region | compound fluorescence, AFC spectral region (405/520 nm) | Potency, µM (doses to about 57.5 µM), for inactives: at the top dose fluorescence increase, most hits filed as activators | actives 1.1% (n = 75,000); further: potency means the concentration at half of the fitted maximal effect; 0% is about no effect
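Baseline compound fluorescence (AFC region, 405 nm ex/520 nm em) taken from the intercept of kinetic reads with 50 nM caspase-1 and 5 uM Ac-WEHD-AFC; normalized to an on-plate AFC standard curve; compounds titrated up to 57 uM.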
4MU fluor: compounds fluorescent in 4-MU spectral region; AID 589; max dye-equivalent concentration, M; actives 11% (n = 59,000); compound autofluorescence, 340/450 nm, 4-MU equivalents; active compounds read high; in the data active means max dye-equivalent concentration above about 10 nM; inconclusive means mostly about 1.1 nM to 9.6 nM
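Compounds in 100 mM Tris, pH 8.0, sat 15 min at room temperature before fluorescence was read at 340 nm excitation/450 nm emission; a per-plate six-point 4-MU standard curve converted signals to dye-equivalent concentration at each compound concentration.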
HADH2 inhib: HADH2 (human) dehydrogenase inhibition; Q99714; recombinant HADH2, NADH fluorescence, beta-hydroxybutyryl-CoA; Potency, µM (titrated, usually from 57.1 µM), for inactives: at the highest dose activity change, negative = inhibition, usual class: inhibitors; actives 3.4% (n = 73,000); AID 886; further: potency means the concentration at half of the fitted maximal effect; on the % scale 0 is the no-effect control and ±100 the full control effect; nearly all actives have a fitted effect of over 60% in size
Target sequence (Q99714 whole entry, looked up, one chain of several): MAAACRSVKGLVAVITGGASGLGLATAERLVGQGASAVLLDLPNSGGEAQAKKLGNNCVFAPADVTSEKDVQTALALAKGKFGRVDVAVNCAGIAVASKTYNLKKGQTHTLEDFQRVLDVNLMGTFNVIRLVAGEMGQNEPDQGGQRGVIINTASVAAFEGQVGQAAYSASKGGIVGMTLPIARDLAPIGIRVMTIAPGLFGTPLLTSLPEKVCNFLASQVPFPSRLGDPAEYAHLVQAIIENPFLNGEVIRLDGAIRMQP
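E. coli-expressed His-tagged HADH2 tested at 20 nM in alkaline Tris buffer (pH 9.0); oxidation of 90 uM beta-hydroxybutyryl-CoA with 1 mM NAD+ tracked fluorimetrically for 4 min.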
HSD17B inhib: inhibitors of human HSD17B10 dehydrogenase. Q99714. recombinant HSD17B10, NADH fluorescence kinetic. Potency, µM (doses to about 57.1 µM), inactives show at the top dose activity change, negative = inhibition, actives largely listed as inhibitors. actives 7.6% (n = 75,000). AID 893;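 further: the protocol describes HADH2 (HSD17B10) and not the HSD17B4 of the title; potency means the concentration at half of the fitted maximal effect; on the % scale 0 is the no-effect control and ±100 the full control effect; nearly all actives have a fitted effect of over 70% in size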
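20 nM HADH2, pH 9.0 Tris/Tween; cpd preinc 15 min RT; start w/ 1 mM NAD+ + 90 uM b-hydroxybutyryl-CoA; kinetic fluor ex360/em450 q30s x 4 min; delta last-first.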
CRE Fsk mod: alters forskolin-stimulated CRE reporter signaling in CHO cells; CHO CRE-bla reporter (cAMP response element driving beta-lactamase), forskolin EC10, beta-lactamase ratio; Potency, µM (highest dose often 38.2 µM), for the others: at the highest dose activity change, negative = inhibition, usual class: activators; AID 662; actives 2.5% (n = 71,000); active means well fitted activation curve with a large enough effect in the signal ratio, with a control signal flat, not every such curve was filed as active; inconclusive means small, poorly fitted or top-dose-only effect, or effect the other way, or a change in a side signal; the % refers to the signal ratio; further: potency means the concentration at half of the fitted maximal effect; % of control where 0% means no effect
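Using CellSensor CRE-bla CHO cells in Opti-MEM with 0.5% dialyzed FBS, compounds were titrated with EC10 NKH 477 for 3 h at 37 °C. CCF4 ratio (460/530 nm) gave %Activity; AC50 derived.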
A350 autofl: A350 region autofluorescence; Compound autofluorescence, 340/450 nm, Alexa 350 dye-equivalents; active compounds read high; max dye-equivalent concentration, M; actives 11% (n = 59,000); AID 590; in the data active means max dye-equivalent concentration above about 10 nM; inconclusive means mostly about 1.1 nM to 9.6 nM
Active calls of the source: *; [ ] = another dose, or the depositor's remark. Shown are actives, neighbours in structure and some others; about 14% of the full set was active somewhere. Unless noted, the call rests on the fitted dose curve; in most records, active means well fitted curve in the direction sought with a large enough effect; inconclusive means small, poorly fitted or top-dose-only effect, or another doubt; inactive means no such curve, though single readings can be large; an effect the other way counts as inactive or inconclusive.

Screening CC(=O)C1CCC2C3CCC4=CC(=O)CC[C@@]4(C)C3CC[C@]12C (stereo not given in full) returned AID923 1.8% and HSD17B inhib 6.0%.
Screening c1ccc2c(c1)CCN(c1nc3cc4c(cc3s1)OCO4)C2 returned AID923 2.0%, 4MU fluor 1.47e-08M*, HADH2 inhib 15.8µM*, HSD17B inhib inconclusive, CRE Fsk mod 10.1% and A350 autofl 1.72e-08M*.
For COCCN(CCOC)c1ncnc2c1cnn2-c1ccc(Cl)cc1 the results were AID923 -1.4%, 4MU fluor inactive, HADH2 inhib 5.7%, HSD17B inhib -16.5%, CRE Fsk mod 10µM* and A350 autofl inactive.
For Oc1ccc2ccccc2c1Cc1c(O)ccc2ccccc12 the results were AID923 6.0%[11.5 µM], 4MU fluor inactive, HADH2 inhib 3.16µM*, HSD17B inhib -21.3%[11.4 µM], CRE Fsk mod -3.5%[7.6 µM] and A350 autofl inactive.
For CCCCCCc1ccc(OCC(=O)O)cc1OCC(=O)O the results were AID923 0.5%, 4MU fluor inactive, HADH2 inhib 0.8%, HSD17B inhib -6.9%, CRE Fsk mod -5.5% and A350 autofl inactive.
Screening Cc1cc(=O)oc2cc(OCC(=O)N3CCCc4ccccc43)ccc12 returned AID923 -0.4%, 4MU fluor 1.18e-08M*, HADH2 inhib 15.0%, HSD17B inhib inconclusive, CRE Fsk mod 11.9% and A350 autofl 1.03e-08M*.
CCn1c(SCC(N)=O)nnc1-c1ccc(S(=O)(=O)N2CCN(C)CC2)cc1 was read as AID923 3.7%, 4MU fluor inactive, HADH2 inhib -13.6%, HSD17B inhib 31.6µM*, CRE Fsk mod inconclusive and A350 autofl inactive.
Screening CCC1=C2CC[C@H]3C(=O)N(c4ccccc4)C(=O)[C@H]3[C@H]2[C@@]2(Cc3ccccc3)C(=O)N(CC(=O)OC)C(=O)N2C1=O returned AID923 -1.1% and HSD17B inhib -25.5%.
N#Cc1nc(-c2cccs2)oc1N1CCN(Cc2ccccc2)CC1 was read as AID923 -0.8%, 4MU fluor 1.69e-07M*, HADH2 inhib 31.6µM*, HSD17B inhib 31.6µM*, CRE Fsk mod 28.5% and A350 autofl 1.36e-07M*.
N#Cc1ccc(CN2CC3(CCN(C(=O)c4ccco4)CC3)C2)cc1 was read as AID923 1.3%, 4MU fluor inactive, HADH2 inhib 3.4%, HSD17B inhib 6.3%, CRE Fsk mod 7.4% and A350 autofl inactive.
For Cn1cccc1C(=O)N1CCC2(CCCN(C(c3ccccc3)c3ccccc3)C2)CC1 the results were AID923 3.2%, 4MU fluor inactive, HADH2 inhib -0.6%, HSD17B inhib -2.6%, CRE Fsk mod inconclusive and A350 autofl inactive.
`COCCN1Cc2cccc(C(=O)Nc3ccc(C)c(C)c3)c2C1=O` gave AID923 -0.2%, 4MU fluor 3.03e-08M*, HADH2 inhib 4.4%, HSD17B inhib 7.2%, CRE Fsk mod inconclusive and A350 autofl 2.89e-08M*.
Screening CCNCCCNCCCCNCCCNCC returned AID923 -2.2%, HADH2 inhib -3.8%, HSD17B inhib 1.7% and CRE Fsk mod inconclusive.
For O[C@@](CCN1CCCCC1)(c1ccccc1)[C@@H]1C[C@H]2C=C[C@@H]1C2 the results were AID923 0.6%[25.7 µM], 4MU fluor inconclusive, HADH2 inhib -5.8%[25.6 µM], HSD17B inhib 0.5%[25.6 µM], CRE Fsk mod 2.8%[17.1 µM] and A350 autofl inconclusive.
Cc1cc(Cl)cc(Br)c1OCCCCn1cncn1 was read as AID923 -1.3%, 4MU fluor inactive, HADH2 inhib 1.8%, HSD17B inhib -2.9%, CRE Fsk mod 6.9% and A350 autofl inconclusive.
Screening Cc1ccccc1-n1nc(C)c2cc(C(=O)N3CCOCC3)sc21 returned AID923 -0.7%, 4MU fluor inactive, HADH2 inhib 9.8%, HSD17B inhib -2.6%, CRE Fsk mod -3.6% and A350 autofl inactive.
c1ccc(-c2nc(-n3ccnc3)nc(-n3ccnc3)n2)cc1 was read as AID923 1.1%, 4MU fluor inactive, HADH2 inhib -6.8%, HSD17B inhib 0.7%, CRE Fsk mod 1.26µM* and A350 autofl inactive.
For O=C(Nc1ccccc1)c1ccccc1O the results were AID923 4.2%, HADH2 inhib -6.8%, HSD17B inhib inconclusive and CRE Fsk mod 1.8%.
CCOc1nc(C)ccc1-c1noc(-c2ccncc2)n1 was read as AID923 -0.6%, 4MU fluor inactive, HADH2 inhib -1.3%, HSD17B inhib 0.4%, CRE Fsk mod inconclusive and A350 autofl inactive.
Screening COc1ncc2nc(-c3cc(F)cc(F)c3)c(=O)n(CCC#N)c2n1 returned AID923 -0.3%, 4MU fluor inconclusive, HADH2 inhib 14.4%, HSD17B inhib 31.6µM*, CRE Fsk mod 16.7% and A350 autofl inconclusive.
For CCCCCCN(C(=O)CCCCCN1C(=O)NC(c2ccc(-c3ccccc3)cc2)C(C(=O)OCc2ccccc2)=C1C)C(C(=O)NCCCC)c1ccc(O)c(C(=O)OC)c1 (stereo not given) the results were AID923 -1.9%, HADH2 inhib -7.2%, HSD17B inhib 31.6µM* and CRE Fsk mod 0.4%.
Screening CC(=O)O[C@H]1C2=C(C(=O)[C@H]3O[C@@H]31)[C@@H]1[C@@H]3[C@@H](C)OC=C4[C@H](O)[C@H]5O[C@@H]5C(=O)[C@]43C2O[C@H]1C returned AID923 0.4%[11.5 µM], HADH2 inhib -5.6%[11.4 µM] and HSD17B inhib 2.3%[11.4 µM].
Screening O=C(NCCN1CCCCC1)c1ccc(=O)oc1 returned 4MU fluor 7.58e-08M* and A350 autofl 8.47e-08M*.
Screening O=C(O)C1CC(=O)N(C2CCCCCC2)C1 (stereo not given) returned AID923 -0.4%, 4MU fluor inactive, HADH2 inhib 8.5%, HSD17B inhib -5.7%, CRE Fsk mod 0.4% and A350 autofl inactive.
Screening CC[C@@]12CCCN3CCc4c(n(c5ccccc45)[C@](O)(C(=O)OC)C1)C32 (stereo not given in full) returned AID923 -3.8% and HSD17B inhib 9.4%.
`CCN(CCCn1c(=S)[nH]c2ncccc2c1=O)c1ccccc1` gave AID923 0.1%, 4MU fluor inactive, HADH2 inhib 3.9%, HSD17B inhib 0.0%, CRE Fsk mod inconclusive and A350 autofl inactive.
For CC(C)CN1CC[C@@]2(CCCN(C(=O)c3csnn3)C2)C1 the results were AID923 1.8%, 4MU fluor inactive, HADH2 inhib -12.7%, HSD17B inhib 4.9%, CRE Fsk mod 5.0% and A350 autofl inactive.
O=C(Nc1ccc2oc(-c3ccccc3F)nc2c1)c1cncc(Br)c1 was read as AID923 -1.7%, 4MU fluor inactive, HADH2 inhib 11.6%, HSD17B inhib -19.6%, CRE Fsk mod 0.501µM* and A350 autofl inactive.
`Cc1nc(N2CCOCC2)c2nc(-c3ccccc3)n(CCCN3CCCCC3C)c2n1` (stereo not given) gave AID923 -0.3%, HADH2 inhib -2.0%, HSD17B inhib 25.1µM* and CRE Fsk mod 0.6%.
